Assay outcomes: PubChem BioAssay, The Scripps Research Institute Molecular Screening Center
Sampled rows, rich in hits. Any-hit rate of the full collection: about 2.3%.
CHRM1 PAM: human M1 muscarinic receptor positive allosteric modulators, primary screen, CHO-K1 cells, Fluo-8 calcium fluorescence, 1536-well; Muscarinic acetylcholine receptor M1 (Homo sapiens), P11229; CHO-K1 hM1, ACh EC20; 0% = ACh EC20, 100% = maximal ACh; activation, % at 3 µM; 0.088% of 360,000 active; AID 588819, 2011; in the data active = activation above about 19%, passing the limit was not always enough
Target sequence (P11229 whole entry, looked up): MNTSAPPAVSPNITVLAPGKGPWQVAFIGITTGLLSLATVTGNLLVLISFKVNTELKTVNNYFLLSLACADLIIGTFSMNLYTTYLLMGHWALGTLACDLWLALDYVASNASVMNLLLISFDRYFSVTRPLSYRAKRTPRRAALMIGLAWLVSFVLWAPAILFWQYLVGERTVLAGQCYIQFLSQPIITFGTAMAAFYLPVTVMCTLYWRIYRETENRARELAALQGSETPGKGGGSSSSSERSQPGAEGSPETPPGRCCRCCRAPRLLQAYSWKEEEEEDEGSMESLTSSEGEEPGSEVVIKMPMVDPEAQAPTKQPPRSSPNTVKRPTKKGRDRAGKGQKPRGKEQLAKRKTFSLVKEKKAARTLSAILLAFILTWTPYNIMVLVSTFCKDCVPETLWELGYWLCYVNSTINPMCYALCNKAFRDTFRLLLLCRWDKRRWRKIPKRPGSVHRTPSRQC
M1 ag: human M1 muscarinic receptor agonists, primary screen, Fluo-8 calcium fluorescence, CHO-K1 cells, HTS | activation, % at 3 µM | Muscarinic acetylcholine receptor M1 (Homo sapiens), P11229 | AID 588814, 2011 | CHO-K1 hM1, agonist mode; 0% DMSO, 100% acetylcholine EC100 | 0.33% of 360,000 active;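 active = activation above the run's mean compound activation plus 3 SD, cut at about 16% in these data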;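 also: peak over basal fluorescence ratio within a 140 s kinetic read after compound addition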
CHO-K1 Ca PAM: nonselective calcium activators in parental CHO-K1 cells, primary screen, counter-screen for M1 PAM project, cell-based, Fluo-8 calcium fluorescence, full deck, 1536-well; ATP EC20; 0% at ATP EC20, 100% at ATP max; activation, % at 3 µM; 0.02% of 360,000 active; AID 602247, 2012;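 active = activation above the run cutoff, the mean activation of all test compounds plus 3 SD, cut at about 40% in these data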;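 also: peak over basal fluorescence ratio in a 140 s read after ATP addition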
CHRM1 antagonist: human M1 muscarinic receptor antagonists, primary screen, CHO-K1 cells, Fluo-8 calcium fluorescence, 1536-well | Muscarinic acetylcholine receptor M1 (Homo sapiens), P11229 | CHO-K1 hM1, ACh EC80 antagonist | inhibition, % at 3 µM | 1.3% of 360,000 active | AID 588852, 2011;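 active = percent inhibition above its own plate's cutoff, namely the mean of that plate's compound wells plus 3 SD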;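 also: peak over basal fluorescence ratio during 140 s after agonist addition; 0% = ACh EC80 plus DMSO and 100% = DMSO alone without agonist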
M1 ag parental: counter-screen for M1 agonists: effect in parental CHO-K1 cells. Fluo-8 calcium fluorescence; scaled to maximal ATP response, vehicle zero. activation, % at 3 µM. 0.48% of 360,000 active; in the data active = activation above about 15%;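 also: untransfected CHO-K1 host cells lacking M1 receptor as counterscreen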
CHO-K1 Ca antag: nonselective inhibitor or artifact in parental CHO-K1 cells; ATP-induced calcium, Fluo-8 fluorescence; 0.6% of 360,000 active; inhibition, % at 3 µM;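 active = inhibition above a per-plate cutoff, the plate's mean sample inhibition plus 3 SD, cut at about 24% in these data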;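 also: 0% = DMSO plus EC80 ATP and 100% = DMSO alone without ATP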
Numbers without * were called inactive.

SMILES	CHRM1 PAM	M1 ag	CHO-K1 Ca PAM	CHRM1 antagonist	M1 ag parental	CHO-K1 Ca antag
Cc1ccc(S(=O)(=O)NNc2nc3ccccc3nc2C(F)(F)F)cc1	0	50*	18	-5	1	-9
COc1ccc(S(=O)(=O)N2CCOCC2)cc1NC(=O)c1ccc(=O)[nH]c1	6	-3	-3	-10	1	54*
OC(CNCc1ccccc1)(c1ccccc1)c1ccccc1	3	-5	20	-1	15*	-17
CN1CCC(OC(=O)c2ccc(Cl)cc2Cl)CC1	-7	-11	16	-1	2	-8
COc1ccc(C(CNC(=O)c2ccc(Cl)c(S(=O)(=O)N3CCCC3)c2)N2CCCC2)cc1 (stereo not drawn)	4	-8	7	-5	0	-12
COc1ccc(-c2csc(NC(=O)COC(=O)C3=COCCO3)n2)cc1	5	5	17	2	10	-14
CCOc1ccc(NC(=S)NC(=O)c2cnn(CC)c2)c([N+](=O)[O-])c1	5	-3	10	-2	2	-5
COc1ccc(OC)c(-c2cc(C(=O)Nc3ccc(F)cc3F)no2)c1	5	-4	16	-6	0	6
COc1ccc2[nH]c3c(NCCCOC(C)C)ncnc3c2c1	-13	-8	-1	11	2	-7
NNC(=O)c1sc2cc(C(F)(F)F)cnc2c1-c1ccccn1	18	-5	-4	-12	0	-26
CC1CN(C(=O)c2ccc(NS(=O)(=O)c3ccc(C(C)(C)C)cc3)cc2)CC(C)O1 (stereo not drawn)	-3	39*	-14	19	25*	0
COc1ccc(NC(C)=O)cc1NC(C)c1nc2sc(C)c(C)c2c(=O)[nH]1 (stereo not drawn)	-1	-8	14	6	17*	-7
Clc1ccc(C(c2ccccc2)N2CCNCC2)cc1 (stereo not drawn)	-10	0	18	23	1	-15
OCC1(CCc2ccccc2)CCN(C/C=C/c2ccccc2)CC1	-24	-8	30	25	21*	-12
COC(C(=O)Nc1ccc(S(=O)(=O)Nc2ccc(F)cc2)cc1)c1ccccc1 (stereo not drawn)	7	18*	37	3	10	-1
COc1ccc(S(=O)(=O)c2cnc3ccc(OC)cc3c2N2CCC3(CC2)OCCO3)cc1	-19	-1	17	28*	6	1
COc1ccccc1NS(=O)(=O)c1ccc(C)c(C(=O)NCCCN2CCCC2=O)c1	14	3	-3	0	-1	31*
COc1ccc(NC(=O)CSc2nc(N)c(NC(=O)c3ccccc3F)c(=O)[nH]2)cc1	14	-1	-2	-12	0	5
COC(=O)c1c(NC(=O)COC(=O)C2CCC2)sc(C)c1C	3	-4	-6	-2	7	3
C#CC[N+](C)(C)CCCCCCCCCCCC	-26	-14	29	56*	24*	-7
CCOC(=O)C1(CCOc2ccccc2)CCN(Cc2cccc(OC)c2OC)CC1	-24	-2	-19	42*	9	20
CCOC(=O)c1c(-c2ccccc2Cl)cn2ccccc12	-9	-6	10	1	1	100*
CCCCNC(=O)c1ccc2nc(CC)c(N(CC)CCN(C)C)n2c1	7	-4	2	-13	0	8
C[N+]1(CCn2ccc3ccccc32)CCCCC1	-38	-16	-6	42*	0	-14
CN1CCN(C(=O)/C(=C/c2ccc(F)cc2)c2ccsc2)CC1	-24	-6	9	98*	1	-6
Cc1ccc(NC(=O)C2(c3ccccc3)CCOCC2)cc1	13	-13	12	-3	1	-5
